# Source: PubChem (SRMLSC)
# Most compounds without a hit are left out; they make up all but 6.3% or so of the library.
# DPM-DC inhibit = inhibitors of Streptococcus pneumoniae diphosphomevalonate decarboxylase. purified DPM-DC, PK/LDH coupled NADH fluorescence. calls only at 10 µM. 65,000 compounds, 0.49% hits;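 active = the 320 compounds with the highest percent inhibition in the single-dose primary screen, excluding strongly autofluorescent ones, cut at about 32% in these data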;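 also: kinetic rate of NADH fluorescence loss reporting ADP formed by the decarboxylase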
# PMK inhibit = inhibitors of Streptococcus pneumoniae phosphomevalonate kinase; purified PMK, PK/LDH-coupled NADH absorbance 340 nm; 65,000 compounds, 0.49% hits; AID 539; inhibition, % at 10 µM;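 active = top-ranked compounds by inhibition in the single 10 µM screen, taking a fixed number of the strongest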;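 also: 0% = full reaction with DMSO carrier and 100% = background rate without enzyme reaction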
# MK inhibit = inhibitors of Streptococcus pneumoniae mevalonate kinase; purified MK, PK/LDH-coupled NADH absorbance 340 nm; inhibition, % at 10 µM; 65,000 compounds, 0.48% hits; AID 555;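 active = ranked among the strongest by inhibition in the single 10 µM screen, a fixed top-ranked set picked for dose follow-up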
# A340 absorber = compound absorbs light at 340 nm | compound absorbance at 340 nm, fold over control | fold change at 10 µM | 65,000 tested, under 10 active;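 active = at 10 µM dose, initial 340 nm absorbance at least 2 fold that of control wells; inactive = change under 2 fold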;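 also: initial absorbance extrapolated from kinetic A340 decline of NADH oxidation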
# Autofluor 339 = intrinsic fluorescence of library compounds, ex339/em460 – biochemical, MLSMR library, data from DPM-DC assay, artefact control, profiling panel; AID 709; 65,000 compounds, 5.5% hits; compound autofluorescence, ex339/em460 nm, NADH buffer; stronger effect = higher value; 1 = no-compound wells, NADH background; fluorescence fold increase at 10 µM;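 active = at 10 µM, mean starting fluorescence two-fold or more over control wells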;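 also: signal is the first read of a kinetic run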
# NADH coupling = blocks coupling enzymes of NAD/NADH assays; 65,000 compounds, 0.02% hits; coupled PK/LDH NADH assays, four targets; IC50, µM (top dose mostly 10 µM), for the others: at the highest dose inhibition;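 active = single-dose screening hits from any of four coupled enzyme assays that gave an IC50 when retested across doses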;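 also: the DPM-DC format reads NADH fluorescence rather than 340 nm absorbance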
# * marks the source's active call; other numbers are inactive results; i = inactive; x = no result given; + = active, no number.
SMILES,DPM-DC inhibit,PMK inhibit,MK inhibit,A340 absorber,Autofluor 339,NADH coupling
CCOC(=O)C(C)Oc1ccc2c(C)cc(=O)oc2c1C(C)=O (configuration not stated),i,8,4,1,1.2,6%
CN1CCN(C(c2cccc(C(F)(F)F)c2)c2nnnn2Cc2ccccc2)CC1 (configuration not stated),i,11,0,0.95,1.1,4%
c1nc2sc3c(c2c2nnnn12)CCC3,x,12,8,1,2.1*,10%
Nc1c(C(=O)NCCN2CCOCC2)c2nc3ccccc3nc2n1-c1cccc(F)c1,x,6,11,1.1,5.1*,9%
N=c1oc2ccc3ccccc3c2cc1-c1nnc2n1CCCCC2,x,13,4,1.1,2.1*,9%
COc1cccc(OCCCCCN2CCOCC2)c1,i,0,3,1.1,1.1,1%
CCn1c(=O)c2cc(C(=O)N3CCN(C(=O)c4ccco4)CC3)sc2c2ccccc21,x,6,0,1.1,2.1*,3%
CCN(CCNC(=O)Cn1c(=O)sc2ccccc21)c1ccccc1,i,0,0,1.1,1.1,0%
COc1cccc(C2=CC(c3ccc(N(C)C)cc3)n3ncnc3N2)c1 (configuration not stated),i,8,13,1.1,2.1*,10%
O=c1[nH]c(CSc2nnc(-c3ccncc3)n2Cc2ccco2)nc2ccccc12,i,15,4,0.99,1.1,7%
O=[n+]1cc(-c2cc3ccccc3o2)n([O-])c2c1CCCC2,i,13,12,1.2,2.9*,16%
Cc1c(-n2cc(C(=O)O)c(=O)c3cc(F)c(N4CCCC4)c(F)c32)c(=O)n(-c2ccccc2)n1C,i,0,11,1.1,1.7,14%
CN(C)CCCNc1oc(-c2cccc(Cl)c2)nc1C#N,x,13,10,1,3.9*,12%
COCCCNC(CC(=O)Nc1ccc(OC)cc1OC)C(=O)O (configuration not stated),i,0,0,1.1,1.1,0%
O=C(c1cc2ccccc2oc1=O)N1CCN(c2ccc(N3CCOCC3)nn2)CC1,i,0,1,1,1.1,1%
COc1ccccc1C(=O)N1CCN(c2ccccn2)CC1,i,5,0,1.1,1.2,2%
O=C(NC1CCCCC1)C1CC(=O)N(c2ccc(Cl)cc2)C1 (configuration not stated),i,28*,11,1,1,13%
COCCCn1c(=N)c(C(=O)NCc2ccc3c(c2)OCO3)cc2c(=O)n3ccccc3nc21,i,0,1,1.1,1.2,0%
Cc1c(Cc2ccccc2)c(=O)oc2cc(OCc3nn[nH]n3)ccc12,x,8,0,1.1,3.8*,4%
CCCn1c(SCC(=O)NC(C)(C)C)nnc1C(C)C,i,10,4,1,1.1,3%
COc1ccc(C(=O)N2CCC(C(=O)Nc3ccc(OC)c(OC)c3)CC2)cc1,i,5,4,1,1.1,3%
CC(=O)N1CCC(N2CCN(c3ccccc3F)CC2)CC1,i,36*,32,1,1.1,23%
CCOC(=O)c1sc(NC(=O)C2CC2)cc1C,i,0,4,1.1,1,3%
CCOC(=O)N1CCC(NC(=O)CN2C(=O)CCSc3ccccc32)CC1,i,4,11,0.98,1,2%
CN(C)CCNc1oc(-c2ccccc2F)nc1C#N,x,13,4,1,2.5*,4%
SMILES,DPM-DC inhibit,PMK inhibit,MK inhibit,A340 absorber,Autofluor 339,NADH coupling
CC1(C)CC(=O)c2cnc(NC(=O)C3CCCC3)nc2C1,i,25,10,0.95,1.1,12%
COc1ccc(-c2cc3nc(C)c(CCC(=O)N4CCCCC4)c(C)n3n2)c(OC)c1,i,40*,0,1.1,2,21%
COc1ccc(CCNc2oc(-c3ccccc3OC)nc2C#N)cc1OC,x,15,14,1,3.9*,15%
CCC(=O)N(CCO)Cc1cc2ccc(C)c(C)c2[nH]c1=O,i,12,10,1.1,1.6,10%
O=C(NCc1ccccc1)C1CC2CCCC(C1)C2=O (configuration not stated),i,0,6,1.1,1.1,2%
Cc1ccc(-n2ncc(C(=O)N3CCc4ccccc4C3)c2NC(=O)c2ccco2)cc1C,i,8,6,0.99,1,2%
Cc1ccc2cc(-c3noc(C(C)(C)C)n3)c(=O)[nH]c2c1,i,9,7,1.1,3.9*,14%
COc1ccc(S(=O)(=O)N(C)CC(=O)O)c2ccccc12,i,9,9,1,1.1,9%
COc1ccc(S(=O)(=O)N2CCN(C(=O)COc3ccc4c(C)cc(=O)oc4c3)CC2)cc1,i,7,6,1.1,2.6*,10%
Cc1ccc(-c2nnc3ccc(SCC(=O)Nc4cc(C)on4)nn23)cc1,i,10,3,1,2*,5%
O=C(OCn1nnc2ccccc2c1=O)C1CCN(S(=O)(=O)c2cccs2)CC1,i,5,0,1,0.99,2%
CCN1C2=C(C(=O)CCC2)C(c2ccc(O)c(Br)c2)C2=C1CCCC2=O,x,4,6,1.1,2.1*,5%
COc1ccc(-c2cc(C(F)(F)F)nc(SCCC(=O)Nc3cc(C)on3)n2)cc1,+,8,13,1,1.8,21%
COc1ccc(CN2CCN(C(=O)c3ccco3)CC2)cc1OCc1ccccc1,i,7,52*,1.1,1.1,20%
CN(C)/C=C1\C(=O)c2ccc(N(C)C)nc2CC1c1ccccc1 (configuration not stated),i,8,0,1.1,2*,8%
CC1(C)CC(=O)C(C=NCCN2CCN(C(=O)c3ccccc3)CC2)=C(O)C1,i,0,11,1,1.1,4%
O=C1Nc2ccc(S(=O)(=O)NCc3ccco3)c3cccc1c23,x,0,1,1.1,2.2*,1%
CCOC(=O)CN1CC23C=CC(O2)C(C(=O)Nc2ccc(C(C)=O)cc2)C3C1=O (configuration not stated),i,6,0,0.99,1,4%
COc1cccc(-c2cn3nc(C)c(C)nc3n2)c1,i,13,10,1.1,3.1*,12%
CCC(C)NC(=O)c1c(N)n(/N=C/c2cccnc2)c2nc3ccccc3nc12 (configuration not stated),x,5,0,1.1,3.1*,3%
Cc1nn(-c2ccccn2)c2nc(-c3cccs3)cc(C(=O)N3CCOCC3)c12,x,12,4,1.2,2.1*,8%
O=C1CSc2ccc(C(=O)N3CCN(c4ccccn4)CC3)cc2N1,i,10,2,1,1.1,4%
CC(C)N1C(=O)CCC1C(=O)NCCc1ccc(Cl)cc1 (configuration not stated),i,10,8,1,1.1,6%
COc1ccc(CCNC(=O)c2ccn[nH]2)cc1OC,i,6,0,1,1.1,2%
CCn1cc(C(=O)O)c(=O)c2cc(F)c(N3CCN(C(=O)Nc4ccccc4)CC3)cc21,i,0,0,1,1.7,4%
